Hits are enriched below; roughly 5.5% of the tested compounds scored in any of these assays.
Integrin act MD = qHTS for Activators of Integrin-Mediated Alleviation for Muscular Dystrophy. Potency, µM (highest dose often 38.3 µM), without a hit: at the highest dose activation, usual class: activators. AID 624291, 2012. 350,000 tested, 0.064% active. alpha7betagal myoblasts, beta-gal FDG fluorescence, 48 h;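 also: 100% = response of the positive control SU9516; nearly all actives have a fitted effect of over 60% in size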
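Alpha7betagal+/- myoblasts (passage 13) were plated 16-24 hr, then exposed to compounds (1:260 dilution of DMSO stock) for 48 hours at 37C. After MPER lysis, β-galactosidase reporter activity was read as FDG fluorescence (ex 480/em 540) after 30 minutes.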
uPA surface inh = qHTS for Inhibitors of Cell Surface uPA Generation. cell surface uPA generation assay, qHTS. Potency, µM (top dose mostly 38.3 µM), inactives show at the highest dose activity change, negative = inhibition, usual class: inhibitors. 330,000 tested, 0.31% active. AID 540303, 2011; active = well fitted inhibition curve with a large enough effect; inconclusive = small, poorly fitted or top-dose-only effect; inactive = no such curve, though single readings can be large or run the other way; tested in mouse RAW 264.7 cells; also: % is scaled to controls: 0 for no effect and ±100 for the full control effect; nearly all actives have a fitted effect of over 55% in size
Mito fusion yeast = qHTS Assay for Small Molecule Inhibitors of Mitochondrial Division or Activators of Mitochondrial Fusion; S. cerevisiae fusion-defective mutant growth rescue, CellTiterGlo 48 h; Potency, µM (doses to about 46.1 µM), without a hit: at the highest dose growth rescue (activation), usual class: activators; 320,000 tested, 0.23% active; AID 485298, 2010; also: % of control where 0% means no effect; nearly all actives have a fitted effect of over 45% in size
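S. cerevisiae fusion-defective temperature-sensitive mutants (e.g. fzo1-1, mgm1-5) grown 48 h at 37C in YPEG (ethanol/glycerol non-fermentable) medium with 23 nl compound per well; growth rescue read as CellTiterGlo luminescence.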
Chronic BCR inh = qHTS Assay to Find Inhibitors of Chronic Active B-Cell Receptor Signaling; ABC-DLBCL IkBa-CBG/CBR reporter, luminescence ratio, 4 h; Potency, µM (doses to about 46.1 µM), without a hit: top-dose activity change, negative = inhibition, most hits filed as inhibitors; 340,000 tested, 0.05% active; AID 493014, 2011; active = well fitted inhibition curve with a large enough effect in the signal ratio, with a control signal flat, not every such curve was filed as active; inconclusive = small, poorly fitted or top-dose-only effect, or effect the other way, or a change in a side signal; the % refers to the signal ratio;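 also: plate controls were basal doxycycline-induced cells for no effect and cells given 10 µM MG132 for full effect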
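TMD8 ABC-DLBCL cells carrying doxycycline-inducible green luciferase fused to IkappaBalpha plus unfused red luciferase were exposed to compounds (up to 46 uM) for 4 hrs at 37C. Activity came from the overlap-corrected green/red luminescence ratio.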
Gal4-VP16 FLuc = VP16 counterscreen qHTS for inhibitors of ROR gamma transcriptional activity; Potency, µM (series often up to 53.6 µM), without a hit: top-dose activity, negative = inhibition, usual class: inhibitors; 310,000 tested, 3.5% active; AID 2546, 2010; Drosophila S2 Gal4-VP16 UAS-luciferase, luminescence, 20 h;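 also: Gal4-VP16 expression switched on by copper sulfate through the metallothionein promoter; % is scaled to controls: 0 for no effect and ±100 for the full control effect; nearly all actives have a fitted effect of over 50% in size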
RORg inh = qHTS for inhibitors of ROR gamma transcriptional activity; Potency, µM (top dose mostly 53.6 µM), for the others: at the highest dose activity change, negative = inhibition, hits mostly inhibitors; Drosophila S2 Gal4-RORgamma UAS-luciferase reporter, 20 h; 310,000 tested, 5.4% active; also: % is scaled to controls: 0 for no effect and ±100 for the full control effect; nearly all actives have a fitted effect of over 60% in size
Target sequence (P51450 whole entry, looked up, the tested form may be a part): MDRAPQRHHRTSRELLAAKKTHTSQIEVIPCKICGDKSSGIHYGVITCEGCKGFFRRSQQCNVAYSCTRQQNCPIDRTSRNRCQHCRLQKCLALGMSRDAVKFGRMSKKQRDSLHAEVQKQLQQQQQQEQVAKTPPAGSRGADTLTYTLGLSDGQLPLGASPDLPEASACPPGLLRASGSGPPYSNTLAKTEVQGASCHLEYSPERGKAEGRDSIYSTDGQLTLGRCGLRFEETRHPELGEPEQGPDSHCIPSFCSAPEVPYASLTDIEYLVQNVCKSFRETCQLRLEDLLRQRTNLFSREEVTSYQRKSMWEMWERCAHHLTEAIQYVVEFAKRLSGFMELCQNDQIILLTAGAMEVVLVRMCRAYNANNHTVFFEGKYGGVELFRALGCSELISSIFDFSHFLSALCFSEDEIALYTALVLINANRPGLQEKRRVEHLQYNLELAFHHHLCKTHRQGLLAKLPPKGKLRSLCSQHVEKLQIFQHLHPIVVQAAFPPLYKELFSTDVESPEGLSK
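ROR gamma transcriptional activity was tracked as Gal4-UAS luciferase output in stably transfected Drosophila Schneider cells, with compound added 1 hr before 700 uM copper sulfate induction and a 20 hr ambient-temperature incubation.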
* marks the source's active call; other numbers are inactive results; ? = inconclusive; / = not tested or not shown; ! = repeats disagree. Unless noted, calls follow the shape of the dose curve; as a rule, active = well fitted curve in the direction sought with a large enough effect; inconclusive = small, poorly fitted or top-dose-only effect, or another doubt; inactive = no such curve, though single readings can be large; an effect the other way counts as inactive or inconclusive. Potency is read from the fitted curve at half-maximal effect.

SMILES | Integrin act MD | uPA surface inh | Mito fusion yeast | Chronic BCR inh | Gal4-VP16 FLuc | RORg inh
Cc1ccccc1C(=O)N1CCN(c2ccc(NC(=O)c3ccco3)cc2Cl)CC1 | 7.3% | -15.5% | 18.6% | ? | 6.31µM* | ?
CN=c1scc(C)n1/N=C/c1cc(Br)c(O)c(OC)c1 | 0.3% | -2.6% | -11.7% | -22.1% | -4.7% | 12.4%
CCOC(=O)c1ccc(N=Nc2c(C)[nH]n(-c3ccccc3)c2=O)cc1 | -16.9% | 12.7% | -1.9% | -7.2% | -14.4% | 23.4%
COc1ccccc1NC(=O)c1nc[nH]c1C(=O)Nc1ccccc1OC | 0.0% | -4.6% | -1.1% | ? | ? | 2µM*
CCN1CCc2c(sc(NC(=O)COc3ccccc3)c2C(=O)OC)C1 | -21.9% | -20.8% | -1.7% | 3.0% | -5.6% | -17.6%
Cc1nn(Cc2ccccc2Cl)c(C)c1C(=O)NC1=NCCS1 | 8.1% | -0.2% | 10.9% | ? | -1.4% | 10µM*
CCCOc1cccc(C(=O)Nc2cccnc2)c1 | -8.2% | -12.5% | -4.7% | -0.7% | 16.1% | 44.9%
CCN(CC)S(=O)(=O)c1ccc(N=Nc2c(C)[nH]n(C(N)=S)c2=O)cc1 | 5.7% | -2.0% | 5.9% | ? | 0.0126µM* | 0.0501µM*
Nc1nc2sc3c(c2cc1C(=O)N1CCOCC1)CCCC3 | 0.3% | 2.7% | -0.6% | 0.4% | 13.4% | ?
CC1CCN(S(=O)(=O)c2cc(C(=O)N3CCN(c4ncccn4)CC3)ccc2Br)CC1 | -27.5% | -4.6% | 7.7% | 0.5% | 7.08µM* | 32.7%
CC(=O)N(C1=C(N)C(=O)c2ccccc2C1=O)C(C)C | -38.9% | 1.3% | -3.7% | -18.9% | 0.2% | 11.2µM*
O=C(O)c1cc(N=Cc2c(O)c3ccccc3oc2=O)ccc1O | 7.08µM* | 6.7% | 2.6% | ? | 4.0% | -5.9%
COc1ccccc1/C=N/NC(=O)c1ccc2c(c1)OCO2 | 7.3% | -3.3% | 0.4% | ? | -15.3% | ?
CCN1CCN(Cc2ccc(NC(=O)c3ccc(C)c(NC(=O)c4cncc(-c5cccs5)c4)c3)cc2C(F)(F)F)CC1 | -41.3% | 1µM* | / | / | / | /
COc1cc2c(cc1OC)CN(C(=O)c1ccc([N+](=O)[O-])o1)CC2 | -68.4% | -1.9% | -9.6% | ? | -11.8% | -36.0%
CCCCOc1ccccc1NC(=O)C=C(C)C | 1.0% | -2.7% | 2.7% | -6.6% | -3.1% | -1.6%
O=C(COc1ccc2ccccc2c1)Nc1nccs1 | 4.7% | -3.8% | -2.0% | ? | 15.8µM* | 10µM*
O=C(CCSc1ccccc1)Nc1nnc(-c2ccccc2)o1 | 3.7% | ? | 1.9% | -17.7% | 11.2µM* | 10µM*
O=C(NCC(=O)N1CCN(c2ccccc2)CC1)c1ccccc1 | -29.1% | -0.9% | 1.6% | ? | 16.2% | ?
O=C(CSCc1cnn(-c2ccccc2)c1-n1cccc1)NCc1ccc2c(c1)OCO2 | 3.4% | 3.2% | 22.4µM* | ? | 17.8% | ?
CC1CCN(C(=O)c2ccc(Br)c(S(=O)(=O)N3CCOCC3)c2)CC1 | 21.3% | -1.0% | 17.6% | 0.1% | -7.3% | 1.1%
Cc1ccc(NC(=S)NCC2CCCO2)cc1C (stereo unspecified) | -15.0% | 1.1% | -4.0% | -9.1% | 10µM* | ?
COCCNC(=S)NCCc1ccc(Cl)cc1Cl | -21.6% | ? | -5.7% | -1.8% | -25.6% | 6.31µM*
CCCc1nnc(NC(=O)c2nc(S(=O)(=O)Cc3ccc(C)cc3)ncc2Cl)s1 | -63.5% | ? | -16.2% | ? | ? | ?
O=C(Nc1nc2ccccc2[nH]1)NC1CCCCC1 | 10.5% | -13.1% | 2.5% | ? | ? | 11.2µM*
SMILES | Integrin act MD | uPA surface inh | Mito fusion yeast | Chronic BCR inh | Gal4-VP16 FLuc | RORg inh
O=C1c2ccccc2CN1CCNC(=S)NC1CCCCC1 | -5.9% | -0.3% | -2.3% | 0.2% | -25.0% | 17.8µM*
COc1ccc(-c2nn(-c3ccccc3)cc2/C=N/Nc2ccc(S(N)(=O)=O)cc2[N+](=O)[O-])cc1OC | -10.2% | -4.3% | 0.7% | ? | ? | ?
Cc1nn(C)c(Cl)c1CN1CCCC(C(=O)Nc2ccc(-c3cscn3)cc2)C1 (stereo unspecified) | 15.3% | 3.1% | -0.9% | -4.6% | 9.6% | -1.4%
CCCCNC(=O)NS(=O)(=O)c1ccc(CO)cc1 | / | / | / | / | -5.5% | -14.1%
CC1=CC2=NC(=O)/C(=C\c3cccn3CCOc3cc(C)cc(C)c3)C(=N)N2O1 | 1.9% | 1.9% | 20µM* | -0.6% | ? | ?
COc1ccc(C(NC(=O)C(C)C)c2ccc3cccnc3c2O)cc1 (stereo unspecified) | -53.1% | 6.7% | -1.0% | ? | 6.31µM* | 2.24µM*
Cc1nn(Cc2ccc(C(=O)NN)cc2)c(C)c1Cl | -39.0% | 1.3% | 14.7% | -10.7% | -8.4% | ?
CC(=O)Nc1cccc(C(=O)/C=C/c2ccc(C)cc2)c1 | -24.8% | -9.9% | ? | ? | ? | 12.6µM*
O=C(c1ccc(Br)cc1)N(Cc1ccco1)C1CCS(=O)(=O)C1 (stereo unspecified) | ? | 3.5% | 0.7% | 1.0% | -13.5% | 3.4%
COc1cccc(C2C=C(c3ccc(C)c(C)c3)Nc3nnnn32)c1OC (stereo unspecified) | / | / | / | 8.8% | / | /
COc1cc(Cl)c(CN2CCC(CCC(=O)NC3CC3)CC2)cc1OC | 0.0% | 5.2% | 0.2% | -3.0% | -7.6% | -0.7%
Cc1ccc([C@@H]2[C@@H]3C(=O)N(C)C(=O)[C@@H]3[C@]3(Cc4ccccc4)C(=O)N(Cc4ccccn4)CC(=O)N23)o1 | 43.3% | 18.7% | -0.2% | 4.9% | 9.7% | -1.6%
